Screening results deposited in PubChem by National Center for Advancing Translational Sciences (NCATS).
A selection: hits, their analogues and other compounds. The true share with any hit is near 11%.
HEK293 tox – HEK 293 cell cytotoxicity. HEK 293 viability, ATP luminescence (CellTiter-Glo), 48-72 h. Potency, µM (doses to about 115 µM), without a hit: at the highest dose activity change, negative = cytotoxicity, hits mostly inhibitors. actives 6.6% (n = 94,000). AID 1345083; note: nearly all actives have a fitted effect of over 60% in size
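Luminescence from cellular ATP, measured with CellTiter-Glo, indicates HEK 293 viability. Cells plated at 250 cells/well are treated with compound for 48 or 72 hr at 37 degree Celsius before reagent addition.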
NIH3T3 tox – cytotoxic compounds in NIH 3T3 cells. NIH 3T3 viability, CellTiter-Glo ATP luminescence, 48-72 h. Potency, µM (series often up to 96.7 µM), for inactives: at the top dose activity change, negative = cytotoxicity, usual class: inhibitors. actives 4.3% (n = 94,000); note: nearly all actives have a fitted effect of over 55% in size
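Viability of NIH 3T3 cells after 48 or 72 hr compound treatment at 37 °C was assessed by CellTiter-Glo, with luminescence imaged following a 10 min room-temperature step.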
Luciferase inh – blocks purified firefly luciferase enzyme activity | Potency, µM (doses to about 115 µM), most hits filed as inhibitors | purified P. pyralis luciferase, luminescence, biochemical | actives 2.5% (n = 76,000) | P08659; note: nearly all actives have a fitted effect of over 65% in size
Target sequence (P08659 whole entry, looked up): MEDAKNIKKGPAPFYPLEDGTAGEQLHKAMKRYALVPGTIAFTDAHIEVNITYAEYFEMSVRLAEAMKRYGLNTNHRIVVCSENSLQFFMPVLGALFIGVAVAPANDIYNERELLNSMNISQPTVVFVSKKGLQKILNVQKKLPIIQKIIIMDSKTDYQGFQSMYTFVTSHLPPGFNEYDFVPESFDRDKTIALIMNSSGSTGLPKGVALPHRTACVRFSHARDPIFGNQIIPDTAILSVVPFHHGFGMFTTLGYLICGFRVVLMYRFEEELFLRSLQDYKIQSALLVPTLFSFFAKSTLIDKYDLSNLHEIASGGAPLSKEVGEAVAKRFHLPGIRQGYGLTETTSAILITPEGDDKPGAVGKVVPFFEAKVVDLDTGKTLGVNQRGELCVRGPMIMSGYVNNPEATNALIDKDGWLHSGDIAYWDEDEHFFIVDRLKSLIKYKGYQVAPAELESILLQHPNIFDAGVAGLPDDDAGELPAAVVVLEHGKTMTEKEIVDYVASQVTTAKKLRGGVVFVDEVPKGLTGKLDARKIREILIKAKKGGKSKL
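Purified 10nM P. pyralis luciferase with 10uM D-luciferin and 10uM ATP in 50mM Tris acetate pH 7.5, 10mM Mg acetate, 0.01% Tween-20, 0.05% BSA. qHTS titration; luminescence read by CCD imager.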
hNpr1 antagonist – antagonists of human natriuretic peptide receptor Npr1; P16066; HEK293 hNpr1 GloSensor cGMP, ANP-stimulated luminescence; Potency, µM (doses to about 46.3 µM), inactives show at the top dose activity change, negative = inhibition, actives largely listed as inhibitors; actives 1.6% (n = 76,000); calls by dose curve; note: nearly all actives have a fitted effect of over 60% in size
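HEK293 cells stably expressing human Npr1 and cGMP GloSensor pGS-40F, loaded 2 h with 2% GloSensor reagent, given compound 30 min at room temperature. Luminescence read before and 20 min after 0.1 nM hNppA.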
Active calls of the source: *; ! = not active in a repeat; [ ] = another dose, or the depositor's remark. Unless noted, calls come from the whole dose curve; as a rule, active = well fitted curve in the direction sought with a large enough effect; inconclusive = small, poorly fitted or top-dose-only effect, or another doubt; inactive = no such curve, though single readings can be large; an effect the other way counts as inactive or inconclusive. % is set by controls: 0 for no effect and ±100 for the full control effect; potency is the fitted concentration of half-maximal effect.

`Cc1nnc2ccc(N3CCCC(NS(C)(=O)=O)C3)nn12` (centres undefined) gave HEK293 tox 3.6%[172 µM] and NIH3T3 tox -4.6%[138 µM].
For Cn1c(CNC(=O)C2(Cc3ccccc3)CCCCC(=O)N2)nc2ccccc21 (centres undefined) the results were HEK293 tox inconclusive, NIH3T3 tox inconclusive, Luciferase inh inactive and hNpr1 antagonist 0.6%.
For O=C1c2c(nc(COc3cc(F)cc(F)c3)n2Cc2ccccc2)NCCN1Cc1ccccc1F the results were HEK293 tox inconclusive, NIH3T3 tox 25.1µM*, Luciferase inh inactive and hNpr1 antagonist -19.2%.
Screening O=C1CO[C@H]2CCN(Cc3ccccc3Cl)CC[C@@H]2N1CCc1cccnc1 returned HEK293 tox inconclusive, NIH3T3 tox 100µM*, Luciferase inh inactive and hNpr1 antagonist -28.9%[70.6 µM].
For Cc1nn(-c2ccccc2)c(Oc2ccccc2F)c1CCC(=O)N1CCSCC1 the results were HEK293 tox 35.5µM*, NIH3T3 tox inconclusive, Luciferase inh inactive and hNpr1 antagonist -17.1%.
Screening COc1cccc(C(=O)N2CCN(c3ccc4ncc(-c5cccc(C(F)(F)F)c5)n4n3)CC2)c1 returned HEK293 tox inconclusive and NIH3T3 tox 11.2µM*.
Screening CCCC(=O)Nc1cc(-c2ccncc2)nn1-c1ccccc1 returned HEK293 tox -18.5%[172 µM] and NIH3T3 tox -35.2%[138 µM].
`COC(=O)N1CCCC1C(=O)N1CCC(N2Cc3ccccc3C2=O)CC1` (centres undefined) gave HEK293 tox -6.8% and NIH3T3 tox -2.2%.
`CNC(=O)c1cc(C2CC2)nc2onc(C3CCN(C(=O)c4ccccc4Cl)CC3)c12` gave HEK293 tox inconclusive and NIH3T3 tox -28.4%.
Screening C=CCN1CCN(C(=O)CCC[C@@H]2[C@H]3CCCN4CCC[C@@H](CN2C(=O)c2ccccc2)[C@@H]34)CC1 returned HEK293 tox -7.4%, NIH3T3 tox -9.5%, Luciferase inh inactive and hNpr1 antagonist -5.5%.
`COc1ccc(-c2cc(N3CCCC(NC(=O)c4ccccc4Br)C3)n[nH]2)cc1` (centres undefined) gave HEK293 tox inconclusive, NIH3T3 tox inconclusive, Luciferase inh inconclusive and hNpr1 antagonist -19.5%.
`COc1cc(-c2nc(-c3c(C)noc3C)cc3cc(CN(C)C)oc23)ccn1` gave HEK293 tox 79.4µM*, NIH3T3 tox 39.8µM*, Luciferase inh inactive and hNpr1 antagonist -13.3%[70.6 µM].
`CN(c1ccccc1)c1cc(=O)c2ccnc(Nc3cccnc3)c2o1` gave HEK293 tox inconclusive, NIH3T3 tox 10µM*, Luciferase inh inactive and hNpr1 antagonist inconclusive.
Cc1ccc(NC(=O)CN2C(=O)NC(c3ccc(Cl)cc3)C3=C2COC3=O)cc1Cl (centres undefined) was read as HEK293 tox 31.6µM*, NIH3T3 tox 28.2µM*, Luciferase inh inconclusive and hNpr1 antagonist inconclusive.
COc1ccc(CN[C@H]2[C@H](O)[C@H](O)C[C@@H]2c2ccc(C(F)(F)F)cc2)cc1 was read as HEK293 tox 44.7µM*, NIH3T3 tox 28.2µM*, Luciferase inh inactive and hNpr1 antagonist -15.1%[70.6 µM].
`COc1cccc(-c2cc3c(=O)n(CCNC(=O)c4cc(F)ccc4F)ccn3n2)c1` gave HEK293 tox inconclusive, NIH3T3 tox inconclusive, Luciferase inh 7.08µM* and hNpr1 antagonist inconclusive.
For COc1ccccc1-c1ccc(CN2CCCCC2C(=O)NCc2cccc(F)c2)cc1 (centres undefined) the results were HEK293 tox 31.6µM*! and NIH3T3 tox inconclusive.
For O=C1COCC2(CN(Cc3ccsc3)C2)CN1Cc1cccc(OC(F)(F)F)c1 the results were HEK293 tox 63.1µM*, NIH3T3 tox 44.7µM*, Luciferase inh inactive and hNpr1 antagonist -19.1%[70.6 µM].
For CC1CCN(C(=O)c2ccccc2OCC2CCCN(Cc3cccnc3)C2)CC1 (centres undefined) the results were HEK293 tox inconclusive, NIH3T3 tox -6.6%, Luciferase inh inactive and hNpr1 antagonist -15.8%.
Cc1noc(C)c1-c1cc2c(c(-c3ccc(CO)cc3)c1)C(=O)N(C)C2 was read as HEK293 tox inconclusive, NIH3T3 tox 79.4µM*, Luciferase inh inactive and hNpr1 antagonist 4.4%[70.6 µM].
`Cn1cc(CN2CCOC[C@H]2c2ncc(-c3ccc(S(C)(=O)=O)cc3)[nH]2)c2ccccc21` gave HEK293 tox 20µM*, NIH3T3 tox 35.5µM*, Luciferase inh inactive and hNpr1 antagonist -3.4%.
O=C1NCc2ccccc2CC12CCCCN2Cc1ccc(Cl)s1 (centres undefined) was read as HEK293 tox -23.5% and NIH3T3 tox -21.0%.
`Cn1cccc1C(=O)N1CCCN(Cc2ccncc2)C(c2ccccc2)CC(=O)NCC1` (centres undefined) gave HEK293 tox 0.5%, NIH3T3 tox -20.1%, Luciferase inh inactive and hNpr1 antagonist -3.8%.
Screening C=CCOc1cccc(C(=O)N2CCC(Cc3ccc(OC)cc3)(C(=O)OCC)CC2)c1 returned HEK293 tox inconclusive, NIH3T3 tox inconclusive, Luciferase inh inactive and hNpr1 antagonist -2.7%.
Cc1ccc(-c2cccc(CN3CCCC(c4nc5ccc(C)cc5c(=O)[nH]4)C3)c2)c(C)c1 (centres undefined) was read as HEK293 tox 35.5µM*!, NIH3T3 tox inconclusive, Luciferase inh inactive and hNpr1 antagonist -1.7%.
Screening COc1ccc(Nc2ccc3c(n2)CN(Cc2ccccc2C)C(=O)CO3)cc1 returned HEK293 tox 89.1µM*, NIH3T3 tox 79.4µM*, Luciferase inh inactive and hNpr1 antagonist inconclusive.
Cc1nc2cccnc2n1CC1CCCN(S(=O)(=O)c2ccc3c(c2)CCCC3)C1 (centres undefined) was read as HEK293 tox inconclusive, NIH3T3 tox inconclusive, Luciferase inh inactive and hNpr1 antagonist inconclusive.
`COCc1ccc2c(c1)c(OC(C)(C)C(=O)NCCN(C)C)nn2Cc1ccccc1` gave HEK293 tox -26.6%[172 µM], NIH3T3 tox 89.1µM*, Luciferase inh inactive and hNpr1 antagonist -2.9%[70.6 µM].
Screening CC1CCN(C(=O)Cn2ccn3nc(-c4ccccc4)c(CO)c3c2=O)CC1 returned HEK293 tox 5.9%, NIH3T3 tox 0.7%, Luciferase inh inactive and hNpr1 antagonist 0.8%.
`O=S(=O)(c1cccs1)N1CCN(c2ccc3nnc(C4CC4)n3n2)CC1` gave HEK293 tox -29.1% and NIH3T3 tox inconclusive.
For Cc1c(-c2ccccc2F)[nH]c2ccc(CNC(=O)CCN3CCCC3=O)cc12 the results were HEK293 tox inconclusive, NIH3T3 tox -27.2%, Luciferase inh 28.2µM* and hNpr1 antagonist 0.1%.
`CCc1ccccc1OCCN(C)Cc1ncc[nH]1` gave HEK293 tox -15.8%, NIH3T3 tox -17.3%, Luciferase inh inactive and hNpr1 antagonist 1.9%.
Screening O=C(NCc1ccccn1)C1c2ccccc2C(=O)N(C2CCCCC2)C12CCCCC2 (centres undefined) returned HEK293 tox 25.1µM*, NIH3T3 tox inconclusive, Luciferase inh inactive and hNpr1 antagonist -0.9%.
For Cc1ccc(OCC(=O)NCC23CCCC=C2NC(=O)CC3)cc1 (centres undefined) the results were HEK293 tox -18.6% and NIH3T3 tox -24.1%.
